Assay outcomes (PubChem)
A549 tox-1 = counter-screen for Nrf2 inhibitors: cytotoxicity in A549 cells; Potency, µM (titrated, usually from 46 µM), most hits filed as inhibitors; A549 ARE-Fluc cells, CellTiter-Fluor viability, 18-24 h; AID 504648; 0.16% of 390,000 active
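A549 ARE_Fluc cells in 5% FBS OPTI-MEM were exposed to compounds in concentration-response for 18-24 h at 37 deg C. Viability was read by CellTiter-Fluor fluorescence (Ex 405/Em 525) after 30 min, before the luciferase read.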
KB-3-1 tox = kills parental KB-3-1 adenocarcinoma cells | KB-3-1 viability, CellTiter-Glo ATP luminescence, 72 h | Potency, µM (series often up to 46.1 µM), usual class: cytotoxic | AID 1347075 | 1.4% of 400,000 active; note: nearly all actives have a fitted effect of over 60% in size
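Parental KB-3-1 adenocarcinoma cells in phenol-red-free DMEM with 10% FBS were pin-treated with compounds at several concentrations, incubated 72 h at 37 °C, and viability read by CellTiter-Glo luminescence; concentration-effect curves were fitted after normalization.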
Nrf2 block = inhibitors of Nrf2 signaling | AID 504444 | Potency, µM (series often up to 46 µM), most hits filed as inhibitors | A549 ARE-Fluc reporter, luciferase luminescence, 18-24 h | 2.1% of 360,000 active; note: nearly all actives have a fitted effect of over 60% in size
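Nrf2 activity is the BugLite luminescence, read 15 min after reagent at room temperature, following CellTiter-Fluor cytotoxicity readout (30 min, 37C). Compound titrations were applied for 18-24 h to 5000 A549 ARE_Fluc cells/well in 5% FBS OPTI-MEM.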
PI4K2A block = PI4K2A (human) kinase inhibition. AID 1346378. 0.13% of 420,000 active. purified PI4K2A, ADP-Glo luminescence, 1 h; stronger effect = lower value. Q9BTU6. activity change, negative = inhibition, % at 76.9 µM; in the data active = activity change below about -50%; inconclusive = mostly about -30% to -49%
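In this quantitative HTS, ADP production by PI4K2A was quantified luminescently after 1 h at ambient temperature; 100 microM adenosine served as plate-quality control.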
KB-V1 MDR tox = kills drug-selected multidrug resistant KB-V1 cells. KB-V1 MDR cells viability, CellTiter-Glo, 72 h. Potency, µM (doses to about 46.1 µM), most hits filed as cytotoxic. 3.4% of 400,000 active; note: nearly all actives have a fitted effect of over 60% in size
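Cells of the MDR subline KB-V1 are plated, dosed with compound at multiple concentrations, and incubated 72 h at 37 degrees C; CellTiter-Glo is then added and luminescence read after 10 min.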
Giardia kill = kills Giardia lamblia | Giardia lamblia trophozoite viability | 0.15% of 340,000 active | activity change, % at 7.66 µM, hits read low; in the data active = activity change below about -80%; inconclusive = between about -30% and that limit;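 note: parasites exposed to compound for two days anaerobically before the ATP read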
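Each well holds 100 Giardia trophozoites and compound. After two days (48 hrs) at 37 deg C in anaerobic conditions, ATP is quantified by luminescence.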
FLuc enzyme inh = blocks purified firefly luciferase in Nrf2 counterscreen | Potency, µM (highest dose often 57.5 µM), usual class: inhibitors | purified firefly luciferase, luminescence inhibition | shares compounds with Nrf2 block | 4% of 1,400 active; note: nearly all actives have a fitted effect of over 65% in size
Target sequence (P08659 whole entry, looked up): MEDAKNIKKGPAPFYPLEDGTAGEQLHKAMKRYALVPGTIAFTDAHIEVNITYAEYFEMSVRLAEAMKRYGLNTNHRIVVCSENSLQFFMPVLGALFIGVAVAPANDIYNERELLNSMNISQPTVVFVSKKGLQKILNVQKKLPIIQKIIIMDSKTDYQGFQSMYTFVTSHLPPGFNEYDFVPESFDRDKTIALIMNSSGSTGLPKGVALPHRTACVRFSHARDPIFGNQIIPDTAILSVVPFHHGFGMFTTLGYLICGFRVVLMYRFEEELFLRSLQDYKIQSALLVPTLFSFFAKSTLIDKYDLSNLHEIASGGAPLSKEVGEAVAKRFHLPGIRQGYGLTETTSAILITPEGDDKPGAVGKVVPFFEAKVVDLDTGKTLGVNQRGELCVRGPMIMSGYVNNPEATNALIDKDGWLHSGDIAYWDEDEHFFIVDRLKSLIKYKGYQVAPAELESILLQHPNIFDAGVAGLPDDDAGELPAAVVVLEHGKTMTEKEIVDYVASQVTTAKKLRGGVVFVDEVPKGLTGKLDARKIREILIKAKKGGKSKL
A549 tox-2 = toxic to A549 ARE-Fluc cells in Nrf2 counterscreen. shares compounds with Nrf2 block. A549 ARE-Fluc cells, cytotoxicity counterscreen. Potency, µM (doses to about 46.1 µM), usual class: inhibitors. 2% of 1,400 active. AID 720523;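 note: cells exposed to compounds for 18 to 24 hours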
ARE-Fluc inh = confirmation of Nrf2 inhibitors in A549 ARE reporter cells; shares compounds with Nrf2 block; A549 ARE-firefly luciferase reporter, luminescence; Potency, µM (top dose mostly 46.1 µM), actives largely listed as inhibitors; 74% of 1,400 active; note: nearly all actives have a fitted effect of over 65% in size
Large screens that a line does not name were inactive (follow-up assays come after a bar, where shown). Sampled rows, rich in hits. Any-hit rate of the full collection: about 5.7%. Unless noted, calls come from the whole dose curve; as a rule, active = well fitted curve in the direction sought with a large enough effect; inconclusive = small, poorly fitted or top-dose-only effect, or another doubt; inactive = no such curve, though single readings can be large; an effect the other way counts as inactive or inconclusive.

Cc1cccc(/C=C/c2cccs2)n1	KB-3-1 tox 2.31µM (no result: A549 tox-1, Nrf2 block, PI4K2A block, Giardia kill) | FLuc enzyme inh inactive | A549 tox-2 inactive | ARE-Fluc inh 2.59µM
O=C(CN1CCN(Cc2ccccc2)CC1)N/N=C/C=C/c1ccccc1[N+](=O)[O-]	none
CC12CCC(=O)C=C1CCC1C2C(O)CC2(C)C1CCC2(O)C(=O)COC(=O)COCC(=O)O (centres undefined)	Nrf2 block 0.291µM | FLuc enzyme inh inactive | A549 tox-2 inactive | ARE-Fluc inh 0.0731µM
CC(C)Cn1c(N)c(C(=O)COC(=O)CC23CC4CC(CC(C4)C2)C3)c(=O)n(C)c1=O	A549 tox-1 inconclusive, KB-3-1 tox inconclusive, Nrf2 block 2.1µM, KB-V1 MDR tox inconclusive | FLuc enzyme inh inactive | A549 tox-2 inactive
COc1ccc(OC)c(NC(=O)CSc2ncnc3c2cnn3-c2ccccc2Cl)c1	A549 tox-1 inconclusive, KB-3-1 tox inconclusive, Nrf2 block 4.6µM, KB-V1 MDR tox inconclusive | FLuc enzyme inh inactive | A549 tox-2 inactive
Clc1ccc(/C=C/c2ccncc2)cc1Cl	KB-3-1 tox inconclusive (no result: A549 tox-1, Nrf2 block, PI4K2A block, Giardia kill) | FLuc enzyme inh inactive | A549 tox-2 inactive | ARE-Fluc inh inconclusive
CCN(CC)C(=O)CC[C@H]1CC[C@]2(CCCN(Cc3nccn3C)C2)O1	none (no result: A549 tox-1, KB-3-1 tox, Nrf2 block, KB-V1 MDR tox, Giardia kill)
Cc1ccccc1NC1=C/C(=N\S(=O)(=O)c2ccc(C(=O)O)cc2)c2ccccc2C1=O	KB-3-1 tox inconclusive, PI4K2A block inconclusive, KB-V1 MDR tox inconclusive
CC(C)Cn1c(N)c(C(=O)CSc2ccccc2)c(=O)n(C)c1=O	KB-3-1 tox inconclusive, Nrf2 block inconclusive, KB-V1 MDR tox inconclusive
Cc1ccc(C(=O)Oc2cc(N)n(S(=O)(=O)c3ccc(C)cc3)n2)cc1	Nrf2 block 1.2µM | FLuc enzyme inh inactive | A549 tox-2 inactive | ARE-Fluc inh 4.6µM
O=C(NCCN1CCOCC1)c1c(O)nc2ccccn2c1=O	none
Cc1ccc(Cl)cc1N1CCN(C(=O)CSc2nnc3n2C(C)(C)Cc2ccccc2-3)CC1	A549 tox-1 inconclusive, KB-3-1 tox inconclusive, Nrf2 block 6.51µM, KB-V1 MDR tox 11.6µM | FLuc enzyme inh inactive | A549 tox-2 inconclusive | ARE-Fluc inh 6.51µM
Cc1cc(C)cc(NC(=O)c2ccc(CSc3nnc(C)s3)cc2)c1	none
COc1ccc(OC)c(CNc2ccc([N+](=O)[O-])cc2C)c1	KB-V1 MDR tox inconclusive
Cc1nc2ccc(NC(=O)c3ccc(Cl)c(S(=O)(=O)N(C)c4ccccc4)c3)cc2s1	KB-3-1 tox inconclusive, Nrf2 block 3.3µM, KB-V1 MDR tox inconclusive | FLuc enzyme inh inactive | A549 tox-2 inactive | ARE-Fluc inh inconclusive
CNC(=O)c1sc(-c2ccccn2)nc1C	none
Cn1c(O)c(N=NC(=O)C2COc3ccccc3O2)c2ccccc21 (centres undefined)	none
COc1cc2sc3ccc(C#Cc4ccc(N)cc4)cc3c(=O)c2cc1OC	Nrf2 block 4.6µM | FLuc enzyme inh inactive | A549 tox-2 inconclusive | ARE-Fluc inh 2.3µM
C#C[C@]1(OC(C)=O)CC[C@H]2[C@@H]3CCC4=C[C@@H](OC(C)=O)CC[C@@H]4[C@H]3CC[C@@]21C	none (no result: A549 tox-1, KB-3-1 tox, Nrf2 block, KB-V1 MDR tox, Giardia kill)
Cc1nn(C)c(C)c1CN(C)S(=O)(=O)c1ccc2ccccc2c1	Nrf2 block 2.5µM, KB-V1 MDR tox inconclusive | FLuc enzyme inh inactive | A549 tox-2 inactive | ARE-Fluc inh 1.2µM
